A selection: hits, their analogues and other compounds. The true share with any hit is near 0.9%.
PPARg SRC3 recr = PPARgamma-driven SRC-3 recruitment agonism; P37231; biochemical PPARgamma/SRC-3 coactivator recruitment assay; activation, % at 8 µM; 200,000 tested, 0.26% active; AID 731; in the data active = activation above about 23%;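 also: 0% = DMSO and 100% = reference agonist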
PPARg SRC-2 ag = agonists of SRC-2 recruitment by human PPARgamma; P37231; PPARgamma LBD-SRC-2 recruitment, biochemical; activation, % at 8 µM; 200,000 tested, 0.34% active; AID 1032;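 also: 0% = vehicle and 100% = reference agonist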
PPARg SRC1 recr = agonists of human PPARgamma SRC-1 coactivator recruitment; 200,000 tested, 0.41% active; activation, % at 8 µM; PPARgamma-SRC-1 coactivator recruitment biochemical assay; in the data active = activation above about 19%;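 also: 0% = DMSO and 100% = reference agonist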
SRC2 TRFRET art = flags TR-FRET format artefacts in PPARgamma SRC-2 recruitment agonist screen; TR-FRET artefact counter-screen; stronger effect = higher value; TR-FRET ratio at 8 µM; 200,000 tested, 0.4% active; AID 1049; in the data active = TR-FRET ratio above about 2000
SRC3 TRFRET art = TR-FRET artefact, counter-screen to PPARgamma/SRC-3 agonist assay; AID 1048; 99,000 tested, 0.39% active; TR-FRET ratio at 8 µM; PPARgamma/SRC-3 format; stronger effect = higher value; in the data active = TR-FRET ratio above about 2000
SRC1 TRFRET art = TR-FRET artefact, counter-screen to PPARgamma/SRC-1 agonist assay; AID 1051; 99,000 tested, 0.34% active; TR-FRET detection artefact counter-screen, emission ratio; stronger effect = higher value; TR-FRET ratio at 8 µM; in the data active = TR-FRET ratio above about 2300
PPARg SRC2 conf = confirmation of agonists of SRC-2 recruitment by human PPARgamma. shares compounds with PPARg SRC3 recr. biochemical SRC-2 recruitment by PPARgamma. activation, % at 8 µM. 790 tested, 52% active. AID 1297;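 also: 0% = vehicle alone and 100% = reference agonist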
PPARg SRC1 ag = confirmation of agonists of SRC-1 recruitment by human PPARgamma. PPARgamma–SRC-1 coactivator recruitment biochemical assay. 790 tested, 43% active. AID 1300. shares compounds with PPARg SRC3 recr. activation, % at 8 µM; in the data active = activation above about 20%;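 also: 0% = vehicle wells and 100% = reference agonist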
PPARg SRC3 ag = confirmation of agonists of SRC-3 recruitment by human PPARgamma; shares compounds with PPARg SRC3 recr; biochemical PPARgamma-SRC-3 coactivator recruitment, agonist mode; activation, % at 8 µM; 790 tested, 29% active; in the data active = activation above about 24%;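 also: 0% = vehicle wells and 100% = reference agonist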
Numbers without * were called inactive; . = no result given. Rule as the data show it, unless noted: active = activation above about 22%; inactive = the rest.

SMILES	PPARg SRC3 recr	PPARg SRC-2 ag	PPARg SRC1 recr	SRC2 TRFRET art	SRC3 TRFRET art	SRC1 TRFRET art	PPARg SRC2 conf	PPARg SRC1 ag	PPARg SRC3 ag
CCCC(=O)Nc1ccccc1NC(=O)c1ccc(OCC)c(OCC)c1	-1.4	-2.5	5.3	1461	1673	1619	.	.	.
N#C/C(=C\c1cccc(NC(=O)c2ccccc2Cl)c1)C(=O)NCCc1ccccc1	6.1	4.4	1.1	1434	1673	1706	.	.	.
CS(=O)(=O)c1sc2nc(-c3cccs3)cc(-c3ccccc3)c2c1N	25.0	30.1*	21.6*	2002*	.	.	27.5*	21.9*	20.9
Cn1c(=O)c2c(nc(SCC(=O)NCc3ccco3)n2C)n(C)c1=O	4.1	15.0	1.5	1715	.	.	.	.	.
CCCC1O[C@@H]2C[C@H]3[C@@H]4CCC5=CC(=O)C=C[C@]5(C)[C@H]4[C@@H](O)C[C@]3(C)[C@]2(C(=O)CO)O1 (stereo partly drawn)	6.7	5.6	1.5	1649	1556	1864	.	.	.
C=CCNC(=O)c1c(Cl)cnn1-c1ccc(C)cc1	-6.0	-5.7	-1.0	1420	1531	1544	.	.	.
CCn1c(=S)[nH]c2scc(-c3cccs3)c2c1=O	39.1*	49.4*	52.1*	2915*	2804*	3314*	60.0*	44.4*	39.1*
CCOC(=O)CCS(=O)(=O)c1nc(-c2ccccc2)cc(C(F)(F)F)n1	12.7	15.1	15.4	1475	.	.	.	.	.
O=C(COc1ccc(Cl)cc1)NCc1nnc(SCC(=O)N2CCCCCC2)o1	-0.9	-3.2	-1.9	1686	1617	1838	.	.	.
Cn1c(O)c(C(C#N)=C2N=c3ccccc3=N2)c2ccccc21	15.6	13.8	22.3*	1631	.	.	7.5	6.1	12.3
COc1cc(C2NC(=O)NC(c3ccccc3)=C2C(C)=O)cc([N+](=O)[O-])c1O (stereo not drawn)	6.1	10.0	6.0	1713	1392	1862	.	.	.
CCC(C)NS(=O)(=O)c1ccc(OCC(=O)NCc2cccnc2)cc1 (stereo not drawn)	1.6	8.0	5.7	1304	.	.	.	.	.
Cc1cc(C)c(NC(=O)CSc2nc3ccc(NC(=O)CSc4nnnn4Cc4ccccc4)cc3s2)c(C)c1	15.2	23.7*	9.5	1906	.	.	8.9	9.6	7.6
CC(C)OC(=O)CCCN1C(=O)c2ccc(N)cc2C1=O	12.7	23.3*	8.9	1654	.	.	1.2	2.7	-0.7
COc1ccc(-c2nn(CC(=O)Nc3ccc(Cl)c(Cl)c3)c(=O)c3ccccc23)cc1	21.6	-3.2	19.2*	2357*	.	.	10.9	12.8	7.9
Cc1sc(NC(=S)Nc2ccc(F)cc2)c(C(N)=O)c1C	12.0	17.2	25.2*	1942	2013	2290	26.5*	16.5	15.4
O=C(c1ccccc1)N1CCSc2sccc2C1=O	11.9	28.9*	20.4	2115*	2052*	2582*	39.5*	31.7*	24.3*
O=c1c2c(-c3cccs3)csc2[nH]c(=S)n1-c1ccccc1	81.7*	42.6*	64.7*	2587*	.	.	63.0*	47.7*	41.6*
CCN(CC)c1ccc(NC(=O)/C=C/c2cc(Br)ccc2OC)cc1	12.8	17.3	23.8*	1525	.	.	1.3	4.0	3.1
Nc1ccc2c(c1)C(=O)C(=O)c1ccccc1-2	28.7*	32.1*	22.4*	1964	.	.	20.2	22.8*	11.6
Cn1c(=O)[nH]c2ccc([N+](=O)[O-])nc21	-1.8	-8.5	-0.5	1552	1494	1747	.	.	.
O=c1[nH]c2ccc(Cl)cc2c(-c2ccccc2)c1SC(=S)N1CCCCC1	15.7	22.9*	1.5	1624	.	.	3.8	1.3	0.1
CCC(=O)Nc1cccc(-c2nc3ccccc3c(=O)o2)c1	18.3	-12.7	18.8*	1739	.	.	4.5	13.8	14.9
CC1Cc2ccccc2N1C(=O)CN1CCC(C(N)=O)CC1 (stereo not drawn)	-0.2	-0.4	-1.0	1557	1409	1573	.	.	.
COc1ccccc1C1=NN(C(=S)Nc2ccccc2)C(c2ccco2)C1 (stereo not drawn)	22.6	18.8	19.1*	1731	.	.	22.1*	18.8	13.1
SMILES	PPARg SRC3 recr	PPARg SRC-2 ag	PPARg SRC1 recr	SRC2 TRFRET art	SRC3 TRFRET art	SRC1 TRFRET art	PPARg SRC2 conf	PPARg SRC1 ag	PPARg SRC3 ag
O=C(NCc1n[nH]c(=S)n1-c1ccc(Br)cc1)c1ccc(S(=O)(=O)N2CCCC2)cc1	0.3	3.1	5.1	1416	1545	1793	.	.	.
COc1ccc2c(Cl)c(C(N)=O)sc2c1	19.4	36.6*	32.6*	2210*	2550*	2690*	36.0*	25.4*	24.6*
COC(=O)CSc1ncnc2c1sc1nc3c(cc12)COC(C)(C)C3	12.4	23.8*	13.2	1748	1809	2109	17.1	15.5	12.0
COc1cc(C(=O)Nc2nc3ccc4nc(C)sc4c3s2)cc(OC)c1OC	9.1	4.4	15.6	1480	.	.	.	.	.
CCOC(=O)C1CCN(C(=O)CSc2cc(=O)n(CC)c3ccccc23)CC1	61.9*	53.3*	44.0*	2661*	.	.	39.7*	26.9*	27.2*
Cc1c(C(=O)N/N=C/c2ccncc2)no[n+]1[O-]	-0.4	4.8	-1.6	1561	1438	1660	.	.	.
O=C1c2ccccc2C(=O)c2c1ccc(C(=O)N1CCCCC1)c2NCCO	20.6	4.6	21.1*	1568	.	.	13.3	8.4	5.5
CNc1cnn(-c2ccc(C)cc2)c(=O)c1Cl	9.0	-1.8	-4.5	1515	.	.	.	.	.
CC(C)Nc1nc(Oc2ccc(Cl)cc2)cc(C(F)(F)F)n1	5.9	23.1*	10.6	1676	.	.	0.3	2.9	0.2
COc1cc(C(=O)NCC(=O)OCCN2C(=O)c3ccccc3C2=O)cc(OC)c1OC	-2.3	-8.2	2.8	1367	1380	1853	.	.	.
CCC(=O)Nc1ccc(Cl)c(NC(=O)c2c(OC)cccc2OC)c1	3.9	8.8	8.7	1494	1772	1904	.	.	.
COc1cc(C(=O)Nc2nnc(-c3sccc3C)s2)cc(OC)c1OC	15.4	23.7*	28.7*	1729	.	.	54.8*	43.0*	36.7*
CCC(C)(C)c1ccc(OCCCC[n+]2cccc(C)c2)c(C(C)(C)CC)c1	0.3	3.1	-12.5	1470	1632	1788	.	.	.
CC1CCCN(C(=O)c2ccc3c(c2NCCO)C(=O)c2ccccc2C3=O)C1 (stereo not drawn)	17.3	14.5	8.4	1480	.	.	.	.	.
Cc1ccc(Sc2cc(Cl)nc(N)n2)cc1	-0.5	9.9	0.2	1501	.	.	.	.	.
NC(=O)c1sc2nc(-c3ccco3)ccc2c1N	30.1*	17.5	18.5	1756	.	.	13.7	16.5	9.5
